# Screens as filed in PubChem.
# pPAFAH FP inh – inhibitors of human plasma PAF acetylhydrolase (pPAFAH); recombinant pPAFAH, FP-rhodamine probe fluorescence polarization; inhibition, % at 3.39 µM; 1.5% of 330,000 active; AID 463082;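 active = inhibition above the mean inhibition across the screen plus 3 SD, cut at about 25% in these data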;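 note: inhibitors block binding of the rhodamine activity-based probe so polarization drops; 0% = enzyme with DMSO and 100% = wells lacking pPAFAH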
# PAFAH1B3 FP inh – blocks human PAF acetylhydrolase 1B catalytic subunit 3; AID 492972; 0.28% of 340,000 active; inhibition, % at 3.39 µM; Q15102; recombinant PAFAH1B3, FP-rhodamine probe, fluorescence polarization;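 active = inhibition above the screen-wide average of all tested compounds plus 3 SD, cut at about 25% in these data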;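 note: 0% = enzyme with DMSO only and 100% = wells lacking PAFAH1B3 protein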
# Target sequence (Q15102 whole entry, looked up): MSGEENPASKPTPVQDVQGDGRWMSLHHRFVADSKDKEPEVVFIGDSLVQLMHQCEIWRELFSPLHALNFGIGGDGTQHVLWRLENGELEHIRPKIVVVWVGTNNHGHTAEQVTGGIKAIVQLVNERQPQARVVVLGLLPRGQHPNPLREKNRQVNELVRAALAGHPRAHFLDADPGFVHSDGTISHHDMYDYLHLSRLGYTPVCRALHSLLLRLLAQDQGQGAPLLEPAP
# PAFAH2 FP inh – PAFAH2 (human) inhibition. recombinant PAFAH2, FP-rhodamine activity probe, fluorescence polarization. inhibition, % at 3.39 µM. 0.99% of 340,000 active;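 active = inhibition above the mean over all tested compounds plus 3 SD, cut at about 30% in these data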;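 note: inhibitors block probe labeling of enzyme so polarization drops; 0% = enzyme with DMSO and 100% = wells lacking PAFAH2 protein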
# Fam108B inh – counter-screen for RBBP9 inhibitors: inhibitors of mouse Fam108B; recombinant Fam108B, FP-Rh probe fluorescence polarization; inhibition, % at 9.51 µM; 0.33% of 300,000 active; AID 1947;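 active = inhibition above the screen mean inhibition plus 3 SD, computed separately per campaign, cut at about 18% in these data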;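 note: inhibitors lower polarization as less probe binds the enzyme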
# PME-1 inh – blocks human protein phosphatase methylesterase 1 | recombinant PME-1, FP-Rh probe fluorescence polarization | inhibition, % at 5.9 µM | 0.53% of 320,000 active | AID 2130;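 active = inhibition above the campaign mean of all compounds plus 3 SD, cut at about 26% in these data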;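 note: competitive labeling of PME-1 active site by serine hydrolase directed probe; 0% = PME-1 with DMSO and 100% = wells lacking PME-1 enzyme; inhibitors block probe labeling so polarization falls and inhibition rises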
# PAFAH1B2 inh – PAFAH1B2 (human) inhibition. inhibition, % at 3.39 µM. P68402. 1.2% of 340,000 active. AID 492953. recombinant PAFAH1B2, FP-rhodamine activity probe, fluorescence polarization;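 active = inhibition above the mean of all tested compounds plus 3 SD, cut at about 24% in these data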;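 note: 0% = enzyme with DMSO and 100% = wells lacking PAFAH1B2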
# Target sequence (P68402 whole entry, looked up): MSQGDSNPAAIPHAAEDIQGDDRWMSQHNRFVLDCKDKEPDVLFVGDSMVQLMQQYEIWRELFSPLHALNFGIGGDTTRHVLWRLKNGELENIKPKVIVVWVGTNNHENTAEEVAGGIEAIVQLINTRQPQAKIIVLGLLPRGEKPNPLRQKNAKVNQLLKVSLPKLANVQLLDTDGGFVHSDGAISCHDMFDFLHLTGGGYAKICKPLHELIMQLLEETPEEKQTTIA
# * = called active by the depositor; . = no result given. An excerpt weighted towards active compounds, which were near 2.9% of everything screened.
SMILES,pPAFAH FP inh,PAFAH1B3 FP inh,PAFAH2 FP inh,Fam108B inh,PME-1 inh,PAFAH1B2 inh
COc1ccc(-n2c(C)cc(C(=O)CN3C(=O)NC4(CCCc5sccc54)C3=O)c2C)cc1 (stereo not drawn),25*,1,5,-1,-6,3
CCOC(=O)c1coc(CNC(=O)c2c(C)oc3c2CCCC3)c1,2,-3,-2,-3,0,-1
Cc1ccc2c(c1)N(C)/C(=C/c1cccc[n+]1C)S2,3,7,3,-1,9,3
N#Cc1c(NC(=O)Cn2c(=O)oc3ccccc32)oc(-c2ccccc2)c1-c1ccccc1,22,-8,15,-8,-1,40*
Cc1nc2ccccc2nc(=O)c1NNc1ccccc1,.,11,-1,.,.,4
O=C(CCc1ccccc1)Nc1nc2nc(-c3ccccc3)cc(=O)n2[nH]1,-4,12,5,1,-5,27*
COc1ccc(/C=C2\CCCc3c2nc2ccccc2c3C(=O)O)cc1OC,7,.,.,1,-2,.
COc1ccc(/C=N/Nc2nc(-c3cccc(S(=O)(=O)N4CCCC4)c3)cs2)cc1OC,7,9,1,16,0,3
Cc1ccc(OCC(=O)NCCC2=CCCCC2)cc1,2,5,4,-2,2,8
Cc1nn(Cc2ccccc2)c(Cl)c1/C=C/C(=O)OC(C)C(=O)N1CCCC1 (stereo not drawn),4,2,10,3,5,8
CC(C)N(C(=O)[C@H]1C[C@H](CC(=O)NCCCN(C)C)C(=O)N2CCc3c([nH]c4cc(CCC(=O)N(C)C)ccc34)[C@]12C)C(C)C,3,0,-2,.,.,-1
COCCN=C1Sc2nc3cc(C)c(C)cc3cc2CN1Cc1cccs1,2,-7,-3,-6,7,-1
O=C(O)CSC1CC(=O)N(c2ccc(Cl)c(Cl)c2)C1=O (stereo not drawn),4,6,-8,-2,-1,5
CC(C)(C)c1ccc(C(CC(=O)O)NC(=O)c2ccccc2F)cc1 (stereo not drawn),6,9,-2,2,-6,3
O=C(COC(=O)c1cccnc1Cl)NCc1ccc2c(c1)OCO2,0,2,6,-8,-5,-3
CCC(C)NC(=O)COc1ccc(OCc2ccccc2)cc1 (stereo not drawn),6,4,8,0,5,27*
O=C(O)c1ccc2c(=O)n3c(nc2c1)/C(=C/c1cccc(Cl)c1Cl)CC3,-3,5,-4,-6,-3,6
N#CC1=C2N=C(N)c3c(sc4c3CCCCC4)N2C2=C(C(=O)CCC2)C1c1ccccc1 (stereo not drawn),30*,12,12,6,25,7
COc1ccccc1Nc1cc2cc(Br)ccc2c(=O)[nH]1,16,25,13,2,-6,6
O=C(N/N=C/c1ccc([N+](=O)[O-])o1)c1cc2ccccc2o1,30*,11,2,-1,7,7
CCOC(=O)c1c(OCC)[nH]c2c1cc(O)c1ccccc12,27*,11,8,9,39*,11
O=C(Nc1cccc(S(=O)(=O)N2CCOCC2)c1)c1c2c(nc3ccccc13)CCC2,27*,2,-4,3,6,-1
O=C(c1ccccc1)N1CCC(c2nc(-c3ccc(S(=O)(=O)NCC4CCCO4)cc3)no2)CC1 (stereo not drawn),-1,-3,0,6,0,-8
O=C(CSc1nnc2ccccn12)NCc1ccco1,-5,10,2,-2,-3,-1
CCOc1ccc(NC(=O)CN(C)C(=O)c2cc(S(=O)(=O)N3CCCCC3)ccc2C)cc1OCC,4,2,3,3,2,4
SMILES,pPAFAH FP inh,PAFAH1B3 FP inh,PAFAH2 FP inh,Fam108B inh,PME-1 inh,PAFAH1B2 inh
COC(=O)c1cc(S(=O)(=O)N(C)Cc2ccco2)c[nH]1,-4,5,3,2,4,-3
COc1cc(/C=C2/SC(=S)N(Cc3ccccc3)C2=O)ccc1OS(C)(=O)=O,13,-6,-1,0,-6,0
COc1ccccc1NS(=O)(=O)c1ccc(O)c(C(N)=O)c1,5,9,-5,0,5,-3
CC(C)(C)c1cc(OC(=O)C2CCCC2)ccc1O,-3,13,4,1,3,92*
O=C(COC(=O)c1ccc2c(c1)C(=O)N(CCc1ccccc1)C2=O)Nc1ccc(OC(F)F)cc1,25*,7,-4,-3,-4,5
COc1ccc(C=C2C(=O)OC(C)(C)OC2=O)cc1OC,-9,0,4,-3,3,-5
CC1OC1c1ccc(-c2ccc(C3OC3C)cc2)cc1 (stereo not drawn),.,10,8,.,.,3
O=C(CNC(=O)c1cccs1)OCc1ccc(Cl)cc1,2,4,3,0,-1,3
CN1CCN(C(=O)c2ccc(S(=O)(=O)Nc3ccccc3)cc2)CC1,25*,1,2,.,-2,5
O=c1c(-c2ccc(O)cc2)coc2cc(O)ccc12,-1,11,-5,0,-6,2
COc1cc(/C=N/NC(=O)c2cc(C34CC5CC(CC(C5)C3)C4)[nH]n2)ccc1O,10,13,16,21*,15,30*
O=C(Cc1ccccc1)NNC1CC(=O)N(c2ccc(Cl)cc2)C1=O (stereo not drawn),0,8,6,3,-7,5
COc1ccc(N2C(=O)[C@@H]3[C@H](C2=O)[C@H]2c4ccccc4C=CN2[C@@H]3C(=O)Nc2ccccc2)cc1,4,8,6,25*,13,9
CCN(CC)c1ccc(/C=C/c2cc(-c3ccccc3)c3ccccc3n2)cc1,25*,4,-5,-6,4,-2
CC1CCN(S(=O)(=O)c2ccc(N=NC3=C(O)CC(C)(C)CC3=O)cc2)CC1,3,3,-7,6,-5,45*
O=C(NN1C(=O)c2cc(Br)ccc2NC1c1cc(Br)cc(Br)c1O)c1ccncc1 (stereo not drawn),30*,13,23,7,7,-2
Cc1ccccc1OCC(=O)Nc1ccc(NC(=O)c2ccco2)cc1,-8,2,3,-6,-8,2
CCOc1cc(Br)cc(C(c2c(C(=O)O)[nH]c3ccccc23)c2c(C(=O)O)[nH]c3ccccc23)c1O,18,11,16,7,-3,79*
COc1cc(NC(=O)c2nn(C)c3c2CS(=O)(=O)c2ccccc2-3)cc(OC)c1,0,10,-2,-6,-4,-1
C/C(=N/OC(=O)C1CC1c1ccccc1)c1ccccc1 (stereo not drawn),13,6,32*,3,-3,46*
O=C(c1ccc2c(=O)n(Cc3ccccc3)c(=S)[nH]c2c1)N1CCCC1,9,6,7,-1,-2,26*
O=C(O)c1cccc(COc2ccc3c(c2)CCC3)c1,3,4,-3,5,6,48*
COc1cc(/C=N\NC(=O)c2ccc(Cn3cc(Br)c([N+](=O)[O-])n3)o2)cc(OC)c1O,27*,0,-2,13,7,1
CCn1c2ccccc2c2cc(NC(=O)C(=O)N3CCOCC3)ccc21,8,10,-9,-3,-1,1
O=C(O)C1CCN(S(=O)(=O)c2ccc(Cl)s2)CC1,-2,8,1,.,.,27*
